Hits are enriched below; roughly 5.1% of the tested compounds scored in any of these assays.
S1P3 antag: blocks the human S1P3 receptor; Q99500; CHO S1P3 NFAT-BLA reporter, FRET fluorescence, antagonist mode; inhibition, % at 4.98 µM; 0.27% of 170,000 active; AID 485;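 active = inhibition above the plate cutoff, the mean inhibition of test wells on that plate plus 3 SD, cut at about 28% in these data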;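 also: cells challenged with S1P at its EC80 of 0.8 µM; blue over green emission ratio from cleaved BLA substrate after 4 h stimulation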
ROMK primary: modulators of human ROMK potassium channel. Tet-inducible ROMK, thallium flux fluorescence; actives lie on both sides. B-score at 10 µM. 2% of 130,000 active;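 active = signal ratio slope over the read window, or its plate-corrected B-score, at least 3 SD from the plate mean, either direction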;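 also: B-score of the F/F0 ratio slope over 7 to 12 s after thallium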
RAM inhibit: yeast RAM network inhibition | inhibition, % at 50 µM | S. cerevisiae dse1pr::URA3 reporter, 5-FOA growth OD615, 2 d; analog-sensitive cbk1-as2 kinase mutant strain | 1.8% of 190,000 active | AID 868;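 active = inhibition above a set limit, 3 SD over mean compound inhibition, cut at about 8.4% in these data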;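 also: inhibition rescues growth on 5-FOA so higher OD means more RAM inhibition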
S1P4 antag: human S1P4 receptor antagonism. S1P4-expressing cells, antagonist mode, reporter read-out. inhibition, % at 4.98 µM. 0.26% of 220,000 active. AID 1510; in the data active = inhibition above about 29%
S1P4 agonist: human S1P4 receptor agonism. 0.35% of 220,000 active. O95977. AID 1509. activation, % at 4.98 µM. S1P4-expressing cell line, agonist reporter assay; in the data active = activation above about 11%
Cl transport mod: modulates chloride dependent transport by human KCC2; KCC2 cells, thallium flux FluoZin-2 fluorescence; 2.2% of 190,000 active; Q9H2X9; B-score of Tl+ flux slope (higher = more flux/activation; lower = inhibition) at 10 µM; AID 1456;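 active = thallium flux slope and its plate-corrected score both differing from the plate sample mean at a set confidence after two filtering rounds, in either direction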;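 also: slope of fluorescence scaled to starting intensity during 10 to 20 s after thallium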
Target sequence (Q9H2X9 whole entry, looked up): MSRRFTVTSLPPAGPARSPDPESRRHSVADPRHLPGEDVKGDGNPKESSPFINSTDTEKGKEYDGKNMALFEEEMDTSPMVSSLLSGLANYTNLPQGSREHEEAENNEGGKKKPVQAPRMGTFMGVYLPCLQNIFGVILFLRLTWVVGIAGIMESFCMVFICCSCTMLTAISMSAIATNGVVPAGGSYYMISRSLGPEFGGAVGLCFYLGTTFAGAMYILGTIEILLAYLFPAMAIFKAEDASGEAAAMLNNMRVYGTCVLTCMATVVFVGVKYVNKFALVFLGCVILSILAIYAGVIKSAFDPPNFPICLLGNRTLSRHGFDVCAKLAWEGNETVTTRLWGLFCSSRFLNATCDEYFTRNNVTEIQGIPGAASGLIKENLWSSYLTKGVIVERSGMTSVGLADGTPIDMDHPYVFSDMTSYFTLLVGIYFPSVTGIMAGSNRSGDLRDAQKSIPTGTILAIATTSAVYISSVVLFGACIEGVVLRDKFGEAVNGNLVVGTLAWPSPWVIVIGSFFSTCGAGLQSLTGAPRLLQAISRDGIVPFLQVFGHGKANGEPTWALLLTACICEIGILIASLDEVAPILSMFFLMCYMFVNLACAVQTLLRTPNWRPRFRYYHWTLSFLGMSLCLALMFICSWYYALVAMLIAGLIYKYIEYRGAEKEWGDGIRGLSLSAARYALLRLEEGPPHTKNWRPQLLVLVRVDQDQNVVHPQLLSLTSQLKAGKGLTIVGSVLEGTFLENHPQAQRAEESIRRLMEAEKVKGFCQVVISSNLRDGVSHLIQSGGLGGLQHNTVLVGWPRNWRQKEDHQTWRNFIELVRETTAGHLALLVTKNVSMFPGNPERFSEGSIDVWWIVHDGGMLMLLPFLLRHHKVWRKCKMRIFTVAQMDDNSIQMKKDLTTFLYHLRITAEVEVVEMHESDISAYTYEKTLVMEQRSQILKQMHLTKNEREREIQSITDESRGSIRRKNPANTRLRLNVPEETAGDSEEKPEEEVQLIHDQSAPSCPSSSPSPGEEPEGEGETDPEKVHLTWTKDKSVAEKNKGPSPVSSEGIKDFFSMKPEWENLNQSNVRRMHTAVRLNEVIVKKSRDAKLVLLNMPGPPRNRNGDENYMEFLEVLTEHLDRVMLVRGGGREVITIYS
S1P4 antag cf: confirmation of human S1P4 receptor antagonists; shares compounds with S1P4 antag; inhibition, % at 4.98 µM; S1P4-expressing cell line, antagonist mode, reporter read-out; 71% of 520 active; in the data active = inhibition above about 30%
S1P1 antag: human S1P1 antagonism as S1P4 antagonist counter-screen. shares compounds with S1P4 antag. cell-based S1P1 antagonist counterscreen, inhibition. inhibition, % at 4.98 µM. 37% of 520 active; in the data active = inhibition above about 40%;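 also: receptor stimulated with S1P near its EC80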
Numbers stand for hits; i = inactive; nt = no result given.

SMILES	S1P3 antag	ROMK primary	RAM inhibit	S1P4 antag	S1P4 agonist	Cl transport mod	S1P4 antag cf	S1P1 antag
CCOC(=O)c1c(C)[nH]c(C)c1C(=O)CSc1nc2ccccc2c(=O)n1-c1ccc(F)cc1	i	i	i	i	i	i	nt	nt
COc1ccc(N=C2C(=Nc3ccc(OC)cc3)N(c3ccc(OC)cc3)C(=S)N2C)cc1	nt	i	i	35	i	i	38	i
CC(=O)N(C1=C(Cl)C(=O)c2ccccc2C1=O)C1CCCCC1	i	nt	nt	52	i	i	115	61
CC(Nc1ccc(F)cc1F)C(=O)NC(=O)NC1CCCCC1 (stereo not given)	i	i	i	30	i	i	i	i
CCCN(CC1CC1)C(=S)Nc1ccccc1F	i	nt	i	i	i	i	nt	nt
CNC1=C([N+](=O)[O-])CC([N+](=O)[O-])=C(N2CCNCC2)N1C	i	i	i	35	i	i	i	i
CC1CCN(CCc2nc3cc(NC(=O)Nc4ccccc4)ccc3n2C)CC1	i	nt	i	32	i	nt	i	i
CCOc1cc(/C=C\[N+](=O)[O-])ccc1OCC(=O)Nc1ccccc1C	nt	i	i	58	i	nt	118	84
Cn1c(=O)[nH]c(=O)c2c1nc([N+](=O)[O-])n2Cc1ccccc1	i	nt	nt	51	i	i	68	56
CCOC(=O)Nc1ccc(C)cc1Br	i	i	i	i	i	nt	nt	nt
Cc1ccsc1/C=C(\C#N)C(=O)NCCCN1CCOCC1	i	i	i	i	i	i	nt	nt
COc1ccc(N2C(=O)CC(N3CCN(S(=O)(=O)c4ccc(Cl)cc4)CC3)C2=O)cc1 (stereo not given)	i	i	i	30	i	i	i	i
S=c1[nH]nc(-c2ccccn2)n1/N=C/c1cccs1	i	i	i	i	i	i	nt	nt
Cc1ccccc1C(C(=O)NC1CCCCC1)N(C(=O)CNC(=O)c1ccco1)c1cccnc1 (stereo not given)	i	i	i	i	i	nt	nt	nt
CCOc1ccc(C(=O)NC(=S)N2CCN(c3ccc(C(F)(F)F)cc3[N+](=O)[O-])CC2)cc1	i	i	i	i	i	i	nt	nt
COC(=O)C(Cc1ccccc1)NC(=O)C12CC3CC(CC(C3)C1)C2 (stereo not given)	i	nt	i	i	i	i	nt	nt
c1ccc(OCCN2CCN(Cc3nc(-c4ccc5c(c4)OCO5)no3)CC2)cc1	i	i	i	i	i	nt	nt	nt
OC(c1ccccc1)c1nccc2ccccc12 (stereo not given)	i	nt	i	i	i	i	nt	nt
COc1ccc([N+](=O)[O-])c(S(=O)(=O)c2ccc(Cl)cc2)n1	i	nt	nt	93	i	i	117	104
CC(C)(C)NC(=S)N/N=C/c1cccnc1	i	i	nt	i	i	i	nt	nt
CSc1nc(N)c(C(=O)Nc2ccc([N+](=O)[O-])cc2)s1	i	nt	nt	i	i	i	nt	nt
O=C(Nc1nnc(-c2cccs2)o1)c1cccc(Oc2ccccc2)c1	i	nt	i	32	i	nt	98	94
CCC(CC)NC(=O)CO/N=C/c1ccccc1OC(F)F	i	i	i	39	i	i	i	i
CC(C)(C)N1C(=O)c2ccc(C(=O)Nc3ccc(-c4nc5ccccc5[nH]4)cc3)cc2C1=O	i	i	i	i	i	i	nt	nt
O=[N+]([O-])c1ccc(N/N=C/c2c[nH]c3ccccc23)cc1	nt	nt	i	37	i	i	50	78
SMILES	S1P3 antag	ROMK primary	RAM inhibit	S1P4 antag	S1P4 agonist	Cl transport mod	S1P4 antag cf	S1P1 antag
CCCCS(=O)(=O)/C=C\C=C/S(=O)(=O)CCCC	nt	nt	i	99	i	i	117	62
O=C(CCSc1ccccc1)NC1CCCCCC1	i	i	i	43	i	i	i	i
CCCC(=O)OCCNc1cc(Sc2nc3ccccc3[nH]2)c2nonc2c1[N+](=O)[O-]	i	i	i	52	i	i	106	i
S=c1[nH]nc(-c2ccncc2)n1/N=C/c1cccc(Cl)c1	i	i	nt	i	i	i	nt	nt
CCOc1cc(CNCCc2ccc(S(N)(=O)=O)cc2)ccc1OCc1ccc(Cl)cc1	nt	i	i	37	i	i	40	i
Cc1[nH]n2c(=O)cc(C(C)(C)C)nc2c1-c1ccccc1	i	i	i	34	i	nt	i	i
Cn1c(Cn2c(=O)sc3ccccc32)nnc1SCC(=O)Nc1ccc(F)cc1	i	nt	i	i	i	i	nt	nt
COc1cccc(CNC(=O)Cn2cc3c(n2)CCCC3)c1	i	nt	i	i	i	i	nt	nt
Cc1ccc(C2=Nc3ccccc3SC(c3cccc([N+](=O)[O-])c3)C2)cc1 (stereo not given)	i	i	nt	45	i	i	i	i
CC(=O)N1/C(=C/c2ccc(N(C)C)cc2)C(=O)c2ccccc21	i	nt	i	30	i	i	91	91
Clc1cccc(CN2CCCCCCC2)c1Cl	i	nt	i	i	i	i	nt	nt
O=C(NCCN1CCOCC1)c1cc2cc([N+](=O)[O-])ccc2s1	i	i	i	i	i	i	nt	nt
O=C1CC(C(=O)NC2CCCCC2)C2(CCCCC2)O1 (stereo not given)	i	i	i	i	i	i	nt	nt
O=C(O)c1sccc1OCc1ccccc1	i	i	i	i	i	i	nt	nt
CCC(=O)N1CCN(c2ccc(NC(=O)c3ccc([N+](=O)[O-])o3)cc2Cl)CC1	i	i	i	56	i	i	113	44
CS(=O)(=O)Nc1nc2n(n1)C(c1ccccc1)CC(c1ccccc1)N2 (stereo not given)	i	i	nt	i	i	i	nt	nt
N#CCSc1nc2sc3c(c2c(=O)n1C1CCCCC1)CCCC3	nt	i	i	i	i	nt	nt	nt
O=C(NCCN1CCOCC1)c1cc(Sc2ccccc2Cl)nc2ccccc12	i	i	i	i	i	i	nt	nt
COc1ccc([N+](=O)[O-])c(S(=O)(=O)c2ccccc2)n1	i	i	nt	88	i	i	119	79
OCCN1CCN(CCCN2c3ccccc3Sc3ccc(C(F)(F)F)cc32)CC1	i	nt	i	i	i	i	nt	nt
COc1ccc(OC)c2c1sc(=NC(=O)C1COc3ccccc3O1)n2C (stereo not given)	i	i	nt	i	i	i	nt	nt
Cc1ccc(N/C(N)=N/c2nc(C)cc(N3CCCCC3)n2)c(C)c1	i	i	i	45	i	i	45	i
Cc1ccc2oc(=O)n(CCCOc3ccccc3)c2c1	i	i	i	34	i	nt	i	i
CCCCNc1nc(=S)n(-c2ccccc2)c(C)c1C(C)=O	i	i	i	i	i	i	nt	nt
CCOCCc1nnc(NC(=O)Cc2c(F)cccc2Cl)s1	i	i	i	i	i	i	nt	nt
